Experimental data: PubChem BioAssay AID1963316 (National Center for Advancing Translational Sciences (NCATS), 2024)
Results filed as inconclusive are left out. Where a call stands in place of a potency, no number is given. Activity calls are given as the source filed them. The call rests on the fitted dose curve.

Target: Tyrosine-protein kinase ABL1 (Homo sapiens) (UniProt P00519)
Assay: ABL1 kinase (ABL1-N-HiBiT) SDR gain of signal screen - plus ATP
How it was run: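 ABL1-N-HiBiT protein (10 nM final) with 50 uM ATP incubated with compounds for 30 min at RT, protected from light. Nano-Glo HiBiT reagent then added for 10 min; luminescence read on CCD imager, with DMSO neutral and imatinib positive controls.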

Tyrosine-protein kinase ABL1 (Homo sapiens), sequence (P00519 whole entry, looked up): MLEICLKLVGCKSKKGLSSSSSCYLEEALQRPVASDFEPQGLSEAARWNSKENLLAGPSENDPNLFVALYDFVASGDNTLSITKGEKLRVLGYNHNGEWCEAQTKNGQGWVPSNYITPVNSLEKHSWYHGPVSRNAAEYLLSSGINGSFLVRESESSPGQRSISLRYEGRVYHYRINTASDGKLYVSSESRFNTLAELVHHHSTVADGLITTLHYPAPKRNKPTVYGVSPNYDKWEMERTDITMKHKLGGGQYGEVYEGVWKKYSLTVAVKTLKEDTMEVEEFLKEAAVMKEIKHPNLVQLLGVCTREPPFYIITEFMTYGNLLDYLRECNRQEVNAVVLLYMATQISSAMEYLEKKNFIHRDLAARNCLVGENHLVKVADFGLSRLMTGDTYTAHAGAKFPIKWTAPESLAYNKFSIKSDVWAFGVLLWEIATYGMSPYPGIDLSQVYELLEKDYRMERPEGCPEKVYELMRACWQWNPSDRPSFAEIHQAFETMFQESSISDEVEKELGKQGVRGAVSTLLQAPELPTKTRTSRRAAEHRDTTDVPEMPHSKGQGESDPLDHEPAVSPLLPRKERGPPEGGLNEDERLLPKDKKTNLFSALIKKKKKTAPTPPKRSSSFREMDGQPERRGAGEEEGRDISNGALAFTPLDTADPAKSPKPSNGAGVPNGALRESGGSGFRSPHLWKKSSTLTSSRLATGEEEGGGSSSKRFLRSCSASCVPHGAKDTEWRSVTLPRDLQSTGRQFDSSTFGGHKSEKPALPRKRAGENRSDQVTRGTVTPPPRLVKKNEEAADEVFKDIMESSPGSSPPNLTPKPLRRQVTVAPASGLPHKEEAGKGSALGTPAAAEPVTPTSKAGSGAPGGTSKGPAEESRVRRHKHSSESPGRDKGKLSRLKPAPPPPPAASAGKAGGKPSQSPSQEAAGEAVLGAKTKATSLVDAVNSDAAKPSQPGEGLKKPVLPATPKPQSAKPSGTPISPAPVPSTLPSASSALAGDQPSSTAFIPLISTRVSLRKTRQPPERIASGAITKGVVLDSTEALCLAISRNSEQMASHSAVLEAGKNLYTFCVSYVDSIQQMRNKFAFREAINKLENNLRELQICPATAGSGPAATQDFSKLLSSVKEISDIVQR

Row | SMILES | Potency
1 | Cc1cc(Nc2ncc3cc(-c4c(Cl)cccc4Cl)c(=O)n(C)c3n2)ccc1F | inactive
2 | Cc1[nH]c(/C=C2\C(=O)Nc3ccc(S(=O)(=O)Cc4c(Cl)cccc4Cl)cc32)c(C)c1C(=O)N1CCC[C@@H]1CN1CCCC1 | inactive
3 | Cc1cccc(/C=N/Nc2cc(N3CCOCC3)nc(OCCc3ccccn3)n2)c1 | inactive
4 | Nc1ncccc1-c1nc2ccc(-c3ccccc3)nc2n1-c1ccc(C2(N)CCC2)cc1 | inactive
5 | CCN1/C(=C\C(C)=O)Sc2ccc(OC)cc21 | inactive
6 | CCCCCCCCCCCCc1ccc(S(=O)(=O)Nc2nncs2)cc1 | inactive
7 | Oc1ccc(-c2ccc(-c3cc(Nc4cccc(CNC5CC5)c4)n[nH]3)cc2)c(O)c1 | inactive
8 | Cc1sc2c(c1C)C(c1ccc(Cl)cc1)=N[C@@H](CC(=O)Nc1ccc(OCCOCCOCCOCCNc3cccc4c3C(=O)N(C3CCC(=O)NC3=O)C4=O)cc1)c1nnc(C)n1-2 (stereo partly drawn) | inactive
9 | Cc1cc(O)c2c(c1)C(=O)c1cc(O)cc(O)c1C2=O | inactive
10 | COc1ccc2c(Oc3ccc(NC(=O)c4c(C)n(CC(C)(C)O)n(-c5ccccc5)c4=O)nc3)ccnc2c1 | inactive
11 | CNS(=O)(=O)c1ccc2c(c1)/C(=C/c1[nH]c3c(c1CCCN1CCN(C)CC1)CCCC3)C(=O)N2 | 1770 nM (active)
12 | Nc1nc(Nc2ccc(S(N)(=O)=O)cc2)n(C(=S)Nc2c(F)cccc2F)n1 | 1260 nM (active)
13 | CN1CCN(c2ccc(Nc3ncc4cc(C#N)c(=O)n(C5CCCC5)c4n3)cc2)CC1 | inactive
14 | N#Cc1cccc(-c2c[nH]c3ncnc(N4CCOCC4)c23)c1 | inactive
15 | COc1cc(NC(=O)c2cccc(-n3cc(NC(=O)Nc4cccc(C)c4)cn3)c2)cc(OC)c1OC | inactive
16 | Cc1cc(F)ccc1-c1nc(NCCN=C(N)NC#N)nc2c1ccc(=O)n2-c1c(F)cccc1F | inactive
17 | Cc1ccccc1-n1c([C@H](C)Nc2nc(N)nc3nc[nH]c23)nc2cccc(C)c2c1=O | inactive
18 | O=C(Nc1ccc(OC(F)(F)F)cc1)c1sccc1NCc1ccnc2ccccc12 | inactive
19 | c1cc(-c2cc(C3CCNCC3)[nH]n2)ccn1 | inactive
20 | O=S(=O)(/N=C/c1c(O)ccc2ccccc12)c1cccs1 | inactive
21 | CCNC(=O)Nc1ccc(-c2nc3c(c(N4CCOC[C@@H]4C)n2)CCN(c2ncccn2)C3)cc1 | inactive
22 | Cn1ncc(NC(=O)c2nc(-c3c(F)cccc3F)sc2N)c1N1CC[C@@H](N)[C@H](F)CC1 | inactive
23 | O=C(NCCO)c1cccc(-c2cc(Nc3ccc(OC(F)(F)F)cc3)ncn2)c1 | inactive
